# Shown are actives, neighbours in structure and some others; about 14% of the full set was active somewhere.
# Pf growth 96h – inhibits malaria parasite growth, 96 h; 320,000 tested, 6.9% active; P. falciparum luciferase reporter growth, 96 h; Potency, µM (highest dose often 28.7 µM), inactives show at the highest dose activity change, negative = inhibition, actives largely listed as inhibitors; also: potency is read from the fitted curve at half-maximal effect
#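 Luminescence readout: decreased luciferase signal marks inhibited growth of reporter-expressing P. falciparum in infected red cells (2% hematocrit, 0.05% parasitemia final), exposed to compound two generations (96 h, 37 C, 5% CO2).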
# Sm TGR inh – inhibitors of Schistosoma mansoni thioredoxin glutathione reductase; Q962Y6; purified TGR, DTNB reduction, TNB absorbance 405 nm; Potency, µM (top dose mostly 114 µM), without a hit: top-dose activity change, negative = inhibition, actives largely listed as inhibitors; 360,000 tested, 3% active; also: potency is read from the fitted curve at half-maximal effect; nearly all actives have a fitted effect of over 60% in size
#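 TGR 20 nM + NADPH 100 uM (dispensed conc.), cpd preinc 15 min RT; start with NADPH (500 uM addition) then DTNB (15 mM addition). Kinetic TNB absorbance, 405 nm filter. Four-parameter Hill fit across titration.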
# Pf growth 48h – inhibits P. falciparum growth in the first generation, 48 h; P. falciparum luciferase growth in erythrocytes, 48 h; Potency, µM (top dose mostly 28.7 µM), for inactives: top-dose activity change, negative = inhibition, hits mostly inhibitors; 310,000 tested, 5.9% active; also: potency is read from the fitted curve at half-maximal effect
#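 Growth was read as firefly luciferase luminescence after a 48 h, 37 C, 5% CO2 exposure of compounds to reporter-bearing P. falciparum cultures (0.1% parasitemia, 2% hematocrit final) in Albumax-supplemented RPMI 1640.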
# Giardia FBPA inh-1 – blocks Giardia fructose-bisphosphate aldolase activity; A8B2U2; purified Giardia FBPA; Potency, µM (doses to about 59.6 µM), for the others: top-dose activity, negative = inhibition, usual class: inhibitors; 290,000 tested, 0.71% active; AID 2451; also: potency is read from the fitted curve at half-maximal effect; nearly all actives have a fitted effect of over 55% in size
# Target sequence (A8B2U2 whole entry, looked up): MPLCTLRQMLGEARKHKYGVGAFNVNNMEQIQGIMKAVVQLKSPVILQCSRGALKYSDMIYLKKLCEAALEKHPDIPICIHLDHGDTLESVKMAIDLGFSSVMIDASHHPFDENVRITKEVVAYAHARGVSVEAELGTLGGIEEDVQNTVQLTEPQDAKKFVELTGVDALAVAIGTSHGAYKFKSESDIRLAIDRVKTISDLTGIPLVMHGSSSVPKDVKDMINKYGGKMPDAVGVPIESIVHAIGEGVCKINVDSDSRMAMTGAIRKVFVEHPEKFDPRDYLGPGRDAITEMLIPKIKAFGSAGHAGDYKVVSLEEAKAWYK
#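 Giardia FBPA (40 nM reagent) was preincubated 10 min at RT with compound (up to 57.5 uM final), then substrate plus GAPDH/TPI/NAD/arsenate coupling system with diaphorase/resazurin was added; resorufin fluorescence (525/598 nm) was read after 20 min.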
# HCMV inh – human cytomegalovirus inhibition; activity change, negative = inhibition, % at 57.5 µM; AID 1259415; HFF cells, HCMV-luciferase reporter, 72 h; stronger effect = lower value; 410,000 tested, 4.5% active; in the data active = activity change below about -60%; inconclusive = no clear call, values can overlap the other calls; inactive = above about -39%
#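 Luciferase read-out from HCMV-luciferase-infected HFFs (MOI 1 PFU/cell) 72 h post infection at 37C; compounds added after 16 h cell attachment; activity normalized between buffer-only basal and Salinomycin (10uM) inhibitor controls.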
# Giardia growth – blocks growth of Giardia lamblia trophozoites. shares compounds with Giardia FBPA inh-1. Giardia lamblia trophozoite growth inhibition. Potency, µM (top dose mostly 57.5 µM), inactives show top-dose activity change, negative = inhibition, hits mostly inhibitors. 1,500 tested, 5% active;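 also: potency is read from the fitted curve at half-maximal effect; trophozoites exposed to compound for 48 h at 37 °C; nearly all actives have a fitted effect of over 70% in size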
# Mammal cell tox – mammalian cytotoxicity of Giardia aldolase inhibitor hits; shares compounds with Giardia FBPA inh-1; mammalian cell viability counter-screen, qHTS; Potency, µM (titrated, usually from 57.5 µM), for inactives: top-dose viability change, negative = toxicity, most hits filed as inhibitors; 1,500 tested, 4% active; AID 2786;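 also: Chinese hamster ovary cells used as mammalian cytotoxicity surrogate; viability measured as cellular ATP by luminescence; potency is read from the fitted curve at half-maximal effect; compound exposure lasted 48 h before reading; nearly all actives have a fitted effect of over 60% in size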
# Giardia FBPA inh-2 – confirmation of Giardia fructose-bisphosphate aldolase inhibitors | shares compounds with Giardia FBPA inh-1 | purified Giardia aldolase enzyme activity, qHTS | Potency, µM (titrated, usually from 57.5 µM), without a hit: at the top dose activity change, negative = inhibition, actives largely listed as inhibitors | 1,500 tested, 5% active | AID 2787; also: potency is read from the fitted curve at half-maximal effect; nearly all actives have a fitted effect of over 45% in size
# Rabbit aldolase – blocks rabbit muscle aldolase in Giardia aldolase selectivity test; AID 2794; Rabbit muscle FBPA enzyme inhibition, selectivity counter-screen; 1,500 tested, 4% active; shares compounds with Giardia FBPA inh-1; Potency, µM (top dose mostly 57.5 µM), without a hit: top-dose activity, negative = inhibition, most hits filed as inhibitors; also: potency is read from the fitted curve at half-maximal effect; nearly all actives have a fitted effect of over 60% in size
# Target sequence (P00883 whole entry, looked up): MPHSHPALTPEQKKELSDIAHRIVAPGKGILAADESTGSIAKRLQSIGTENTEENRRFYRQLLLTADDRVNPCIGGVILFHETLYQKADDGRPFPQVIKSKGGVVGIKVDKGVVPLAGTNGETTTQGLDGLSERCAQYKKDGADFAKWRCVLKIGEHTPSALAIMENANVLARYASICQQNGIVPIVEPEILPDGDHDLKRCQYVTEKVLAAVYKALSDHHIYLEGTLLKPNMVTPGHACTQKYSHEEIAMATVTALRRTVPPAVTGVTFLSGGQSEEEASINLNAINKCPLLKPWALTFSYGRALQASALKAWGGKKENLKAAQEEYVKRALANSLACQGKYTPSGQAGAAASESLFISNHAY
# GAPDH coupling – counter-screen for Giardia aldolase inhibitors: GAPDH coupling enzyme. shares compounds with Giardia FBPA inh-1. GAPDH coupling enzyme counterscreen, biochemical, qHTS. Potency, µM (highest dose often 57.5 µM), inactives show top-dose activity change, negative = inhibition, actives largely listed as inhibitors. 1,500 tested, 6% active. AID 2795; also: potency is read from the fitted curve at half-maximal effect; nearly all actives have a fitted effect of over 55% in size
# An asterisk follows results filed as active; u = inconclusive; x = no result given; [ ] = another dose, or the depositor's remark. Unless noted, calls follow the shape of the dose curve; as a rule, active = well fitted curve in the direction sought with a large enough effect; inconclusive = small, poorly fitted or top-dose-only effect, or another doubt; inactive = no such curve, though single readings can be large; an effect the other way counts as inactive or inconclusive. % is scaled to controls: 0 for no effect and ±100 for the full control effect.
SMILES,Pf growth 96h,Sm TGR inh,Pf growth 48h,Giardia FBPA inh-1,HCMV inh,Giardia growth,Mammal cell tox,Giardia FBPA inh-2,Rabbit aldolase,GAPDH coupling
CC(=O)N1CCN(Cc2nc3cc(NC(=O)COc4cccc(C)c4)ccc3n2C)CC1,26%,-5%,-29%,20µM*,-63*,u,5%,-8%,11%,3%
O=C1NC(=S)SC1=C1CCCC1,213%,u,x,u,-5,x,x,x,x,x
CCOc1ccc(S(=O)(=O)N2CCC(C(=O)NCc3ccncc3)CC2)cc1C,20%,-11%,-1%,18%,-20,x,x,x,x,x
COCCNC(=O)/C(C#N)=C/c1c(N2CCN(c3ccc(OC)cc3)CC2)nc2c(C)cccn2c1=O,u,-11%,x,1%,-2,x,x,x,x,x
COc1ccc(NC(=O)CSc2nc3sc4c(c3c(=O)n2-c2ccc(OC)cc2)CCN(C)C4)cc1,u,6%,u,u,8,x,x,x,x,x
Cc1ccc(Cn2c(C3CCCN3c3nc(C)cs3)nc3cc(C(F)(F)F)ccc32)cc1 (centres undefined),u,-25%,u,28µM*,x,12%,-10%,3%,2%,12%
O=C(N/N=C/c1c(O)n(-c2ccccc2)c(=S)[nH]c1=O)c1ccccc1,36%,4%,24%,-16%,89,4%[38.3 µM],1%,u,-17%,u
CCN(CC)CCOC(=O)C(O)(c1ccccc1)c1ccccc1,-1%,-6%,7%,0%,-22,x,x,x,x,x
COc1ccc(N2CCN(CC(O)COC(c3ccc(F)cc3)c3ccc(F)cc3)CC2)cc1 (centres undefined),15µM*,1%,9.3µM*,16µM*,-29,4%[10.4 µM],13%,-7%,-8%,3%
CCCOc1ccc(Cc2c(O)nc(SC)[nH]c2=O)cc1,-28%,1%,5%,-13%,1,x,x,x,x,x
S=c1[nH]nc(-c2ccn[nH]2)n1-c1ccccc1Cl,-2%,-2%,7%,20µM*,30,45µM*,-11%,0%,-1%,5%
CCN(CC)S(=O)(=O)c1ccc(C(=O)Nc2nnc(COC)o2)cc1,0%,5%,3%,18µM*,-64*,9%,16%,6%,18%,19%
COc1ccc(CNCc2cc3c(cc2[N+](=O)[O-])OCO3)cc1,u,-28%,7%,13µM*,87,u,-4%,-14%,-7%,1%
N#CC1=C(S)N(c2ccccc2)C(c2cccs2)NC1=O (centres undefined),-13%,-32%,-5%,6.3µM*,-11,-17%,-5%,5%,4%,6%
CC(=O)C1=C(O)C(=O)N(c2ccc(S(=O)(=O)Nc3nccs3)cc2)C1c1ccc(F)cc1 (centres undefined),u,2%,4%,8%,-9,x,x,x,x,x
CN1CCN(c2ncc3nc(-c4ccc(Cl)cc4)c(=O)n(CCC#N)c3n2)CC1,x,x,x,0%,x,x,x,x,x,x
Cc1ccc2c(c1)NC(=O)CC(c1ccccc1)=N2,-16%,-3%,116%,3%,u,x,x,x,x,x
CCCCCNC(=O)C(=O)C(=O)c1cc(OC)c(OC)c(OC)c1,x,x,x,x,18,x,x,x,x,x
CC(C)N(C(=O)CN1C(=O)C(=O)c2ccccc21)c1ccccc1,26%,1%[57.1 µM],-5%,-11%,-6,x,x,x,x,x
Cc1c(C(=O)O)sc2[nH]c(=O)n(Cc3ccccc3)c(=O)c12,25%,-8%,13%,10%,-4,x,x,x,x,x
Cc1cccc(-n2cnc(C(=O)O)c2)n1,-14%,-1%,0%,20µM*,-6,10%[10.4 µM],22%,2%,-2%,4%
COc1cc(N=c2ssnc2Cl)cc(OC)c1OC,24%,u,-5%,20µM*,17,-4%[10.4 µM],5%,-28%,32µM*,-6%
Cn1c(-c2cccc([N+](=O)[O-])c2)cnc1NCc1cccc(F)c1,4.7µM*,4%,45%,28µM*,-20,-9%[10.4 µM],-21%,-5%,3%,5%
Cc1ccc(S(=O)(=O)N2CCSC2C(=O)O)cc1 (centres undefined),-1%,1%,-6%,5%,53,x,x,x,x,x
COc1ccc2cc3cc(C(=O)NCCN4CCc5ccccc5C4)sc3nc2c1,2.6µM*,-9%,u,16µM*,10,20%[10.4 µM],-7%,-9%,4%,4%
O=C(c1ccncc1)N1CCC2(CCCN(Cc3ccncc3)C2)CC1,x,x,x,5%,x,x,x,x,x,x
Cc1ccc(/C(=N/Nc2ncnc3ccccc23)C(=O)O)cc1,-5%,-20%,76%,14µM*,125,16%,-1%,8%,-12%,-4%
Cc1ccc(S(=O)(=O)N2CCOCC2)cc1NC(=O)CNCc1cccnc1,-17%,8%,-15%,16µM*,-6,-8%[10.4 µM],-1%,-1%,6%,7%

# Screens (PubChem BioAssay)
